Consider nine compounds from the supplement of paper PMC11732987, “Enantioselective OTUD7B fragment discovery through chemoproteomics screening and high-throughput optimisation” (Communications Chemistry, 2025).

Structures are written as SMILES. A number with no mark means an inactive call.

Common to all, as to experiment: log2 ratio of Biotin-Ahx-Ub-VS probe labelling (fragment/DMSO); higher = less target engagement (more negative = stronger competition), active = hit call of the paper (q ≤ 0.05, log2 ratio ≤ -1)
Conditions in all cases: compound concentration: 200 uM; treatment time: 3 h

One test deals with UniProt O00507. In outline: (§1)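 Values give the average log2 ratio of fragment to vehicle, assessed by unpaired t-test on global-median-normalised Spectronaut label-free quantities. Proteins needed ≥2 unique peptides. HEK293T lysate (495 µg per sample) was treated in triplicate with fragment at 200 µM or vehicle for 3 h and then with Biotin-Ahx-Ub-VS at 0.5 µM final for 1 h. Labelled DUBs were NeutrAvidin-enriched, digested and run by diaPASEF LC-MS/MS.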

A further test has as its target UniProt P51784. The gist of the method: as §1
For a further test, the target named is T1, UniProt Q5T2D3.
T1 sequence (whole entry): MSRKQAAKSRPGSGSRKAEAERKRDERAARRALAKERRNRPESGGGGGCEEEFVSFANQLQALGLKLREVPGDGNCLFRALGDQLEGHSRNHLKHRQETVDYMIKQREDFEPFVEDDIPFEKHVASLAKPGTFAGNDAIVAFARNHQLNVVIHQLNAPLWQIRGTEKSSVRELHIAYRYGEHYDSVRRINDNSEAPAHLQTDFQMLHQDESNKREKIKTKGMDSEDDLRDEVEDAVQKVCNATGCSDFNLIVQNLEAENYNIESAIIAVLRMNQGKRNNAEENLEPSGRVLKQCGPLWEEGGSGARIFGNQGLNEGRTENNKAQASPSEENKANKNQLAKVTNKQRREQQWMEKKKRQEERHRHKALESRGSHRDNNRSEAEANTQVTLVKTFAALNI
In outline:
as §1

A further test concerns the target T2, UniProt Q8TE49.
T2 sequence (whole entry): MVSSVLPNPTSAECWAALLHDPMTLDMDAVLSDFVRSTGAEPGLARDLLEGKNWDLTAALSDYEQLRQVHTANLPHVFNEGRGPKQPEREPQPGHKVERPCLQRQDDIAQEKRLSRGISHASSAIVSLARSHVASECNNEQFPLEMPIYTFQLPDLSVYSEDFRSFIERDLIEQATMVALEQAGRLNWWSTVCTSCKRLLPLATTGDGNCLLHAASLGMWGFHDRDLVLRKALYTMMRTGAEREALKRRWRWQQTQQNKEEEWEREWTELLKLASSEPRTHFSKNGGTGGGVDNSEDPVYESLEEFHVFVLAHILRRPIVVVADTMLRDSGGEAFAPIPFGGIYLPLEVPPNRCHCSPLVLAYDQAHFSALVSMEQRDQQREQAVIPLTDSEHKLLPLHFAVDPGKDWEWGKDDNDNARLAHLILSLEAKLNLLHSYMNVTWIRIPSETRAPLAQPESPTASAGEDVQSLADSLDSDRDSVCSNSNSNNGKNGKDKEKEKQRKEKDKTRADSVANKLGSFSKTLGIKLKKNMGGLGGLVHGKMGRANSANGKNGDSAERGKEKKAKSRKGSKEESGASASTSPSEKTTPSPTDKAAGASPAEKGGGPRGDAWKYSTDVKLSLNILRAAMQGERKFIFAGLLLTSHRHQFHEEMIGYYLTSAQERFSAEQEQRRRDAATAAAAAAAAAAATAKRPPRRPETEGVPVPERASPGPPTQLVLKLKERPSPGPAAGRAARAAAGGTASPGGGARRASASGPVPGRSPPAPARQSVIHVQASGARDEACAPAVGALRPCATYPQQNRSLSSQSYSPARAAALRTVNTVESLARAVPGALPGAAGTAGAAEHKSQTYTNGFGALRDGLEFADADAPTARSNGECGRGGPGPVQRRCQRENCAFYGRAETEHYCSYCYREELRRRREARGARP
The gist of the method:
as §1

Another test has as its target T3, UniProt Q9P2H5.
T3 sequence (whole entry): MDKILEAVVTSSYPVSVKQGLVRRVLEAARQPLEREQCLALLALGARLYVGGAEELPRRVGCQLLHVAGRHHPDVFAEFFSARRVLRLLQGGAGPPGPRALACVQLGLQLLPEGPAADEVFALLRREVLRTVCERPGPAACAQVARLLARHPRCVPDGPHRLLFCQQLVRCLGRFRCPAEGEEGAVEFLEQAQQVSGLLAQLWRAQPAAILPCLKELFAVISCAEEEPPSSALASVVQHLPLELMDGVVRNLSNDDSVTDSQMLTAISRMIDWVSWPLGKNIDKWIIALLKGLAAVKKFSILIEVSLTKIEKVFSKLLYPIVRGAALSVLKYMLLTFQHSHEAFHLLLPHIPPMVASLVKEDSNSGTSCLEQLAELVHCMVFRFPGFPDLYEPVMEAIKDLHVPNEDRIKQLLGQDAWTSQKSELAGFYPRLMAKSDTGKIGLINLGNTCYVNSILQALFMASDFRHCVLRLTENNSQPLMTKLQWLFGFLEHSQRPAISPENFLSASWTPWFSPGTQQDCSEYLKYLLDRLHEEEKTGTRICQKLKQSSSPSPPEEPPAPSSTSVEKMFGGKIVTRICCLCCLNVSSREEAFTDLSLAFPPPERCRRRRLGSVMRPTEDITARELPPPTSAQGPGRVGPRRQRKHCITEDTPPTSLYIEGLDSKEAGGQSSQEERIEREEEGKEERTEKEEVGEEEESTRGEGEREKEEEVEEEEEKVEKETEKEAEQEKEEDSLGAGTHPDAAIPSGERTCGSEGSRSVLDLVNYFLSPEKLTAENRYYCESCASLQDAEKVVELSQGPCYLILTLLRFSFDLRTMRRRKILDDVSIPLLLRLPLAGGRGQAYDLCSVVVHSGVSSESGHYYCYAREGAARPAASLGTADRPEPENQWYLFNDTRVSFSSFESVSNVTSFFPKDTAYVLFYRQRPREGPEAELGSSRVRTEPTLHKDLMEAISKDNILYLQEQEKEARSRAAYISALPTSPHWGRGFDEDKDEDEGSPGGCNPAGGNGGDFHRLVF
The gist of the method:
as §1

The target of the next test is T4, UniProt Q9UGI0.
T4 sequence (whole entry): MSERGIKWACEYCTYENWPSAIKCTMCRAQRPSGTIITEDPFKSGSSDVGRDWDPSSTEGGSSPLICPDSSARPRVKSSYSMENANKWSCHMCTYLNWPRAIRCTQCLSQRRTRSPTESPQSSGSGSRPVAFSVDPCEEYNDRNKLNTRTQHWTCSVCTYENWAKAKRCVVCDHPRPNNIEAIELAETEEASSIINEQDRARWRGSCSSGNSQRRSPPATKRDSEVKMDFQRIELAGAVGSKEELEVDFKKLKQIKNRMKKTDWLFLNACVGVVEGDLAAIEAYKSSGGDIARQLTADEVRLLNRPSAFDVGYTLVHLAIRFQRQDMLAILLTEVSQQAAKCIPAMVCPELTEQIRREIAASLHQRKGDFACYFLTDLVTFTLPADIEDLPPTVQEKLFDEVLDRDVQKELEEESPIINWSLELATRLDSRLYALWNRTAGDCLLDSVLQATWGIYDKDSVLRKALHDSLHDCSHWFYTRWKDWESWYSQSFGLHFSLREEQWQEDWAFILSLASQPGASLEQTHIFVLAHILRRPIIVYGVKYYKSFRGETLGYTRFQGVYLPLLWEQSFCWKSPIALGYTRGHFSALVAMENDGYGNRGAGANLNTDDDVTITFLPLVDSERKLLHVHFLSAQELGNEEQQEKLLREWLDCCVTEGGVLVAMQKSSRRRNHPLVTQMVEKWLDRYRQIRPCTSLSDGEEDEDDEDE
The gist of the method: as §1

For the next test, the target named is T5, YOD1 (UniProt Q5VVQ6).
T5 sequence (whole entry): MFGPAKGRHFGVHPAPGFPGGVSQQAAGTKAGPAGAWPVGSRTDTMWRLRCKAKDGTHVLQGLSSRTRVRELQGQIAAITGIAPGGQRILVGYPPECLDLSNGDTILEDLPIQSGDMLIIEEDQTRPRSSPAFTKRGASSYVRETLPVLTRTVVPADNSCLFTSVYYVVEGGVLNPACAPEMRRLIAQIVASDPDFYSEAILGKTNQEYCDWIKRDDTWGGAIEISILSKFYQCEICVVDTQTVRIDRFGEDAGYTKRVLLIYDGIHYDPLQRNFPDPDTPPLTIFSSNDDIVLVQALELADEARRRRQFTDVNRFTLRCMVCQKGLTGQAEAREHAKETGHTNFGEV
The gist of the method:
as §1

UniProt P51784, sequence (P51784 whole entry): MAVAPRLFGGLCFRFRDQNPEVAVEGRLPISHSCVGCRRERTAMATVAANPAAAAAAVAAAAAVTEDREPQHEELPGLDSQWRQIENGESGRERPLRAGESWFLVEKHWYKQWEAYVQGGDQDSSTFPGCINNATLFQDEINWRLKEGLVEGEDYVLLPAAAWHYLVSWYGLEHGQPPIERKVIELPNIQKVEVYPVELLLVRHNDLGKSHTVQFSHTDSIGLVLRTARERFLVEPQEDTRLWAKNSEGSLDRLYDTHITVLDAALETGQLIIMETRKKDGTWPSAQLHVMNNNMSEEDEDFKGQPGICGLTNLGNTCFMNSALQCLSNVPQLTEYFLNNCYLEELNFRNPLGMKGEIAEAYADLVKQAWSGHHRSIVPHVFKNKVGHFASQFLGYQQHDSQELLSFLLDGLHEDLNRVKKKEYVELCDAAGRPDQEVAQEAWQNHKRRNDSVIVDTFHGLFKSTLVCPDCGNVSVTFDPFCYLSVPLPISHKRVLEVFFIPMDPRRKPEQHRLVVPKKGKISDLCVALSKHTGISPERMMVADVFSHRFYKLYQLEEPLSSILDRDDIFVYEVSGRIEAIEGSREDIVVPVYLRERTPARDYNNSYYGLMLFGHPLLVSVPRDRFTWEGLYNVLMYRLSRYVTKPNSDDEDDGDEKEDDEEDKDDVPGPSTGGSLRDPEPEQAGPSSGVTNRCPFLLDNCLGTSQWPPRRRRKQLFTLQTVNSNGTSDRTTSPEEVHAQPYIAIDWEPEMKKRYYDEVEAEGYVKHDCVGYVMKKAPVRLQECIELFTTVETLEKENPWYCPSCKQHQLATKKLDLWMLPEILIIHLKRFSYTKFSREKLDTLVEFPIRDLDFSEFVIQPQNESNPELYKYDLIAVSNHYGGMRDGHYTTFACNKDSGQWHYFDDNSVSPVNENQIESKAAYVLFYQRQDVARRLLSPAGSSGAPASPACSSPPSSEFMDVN
UniProt O00507, sequence (O00507 whole entry, the tested form may be a part): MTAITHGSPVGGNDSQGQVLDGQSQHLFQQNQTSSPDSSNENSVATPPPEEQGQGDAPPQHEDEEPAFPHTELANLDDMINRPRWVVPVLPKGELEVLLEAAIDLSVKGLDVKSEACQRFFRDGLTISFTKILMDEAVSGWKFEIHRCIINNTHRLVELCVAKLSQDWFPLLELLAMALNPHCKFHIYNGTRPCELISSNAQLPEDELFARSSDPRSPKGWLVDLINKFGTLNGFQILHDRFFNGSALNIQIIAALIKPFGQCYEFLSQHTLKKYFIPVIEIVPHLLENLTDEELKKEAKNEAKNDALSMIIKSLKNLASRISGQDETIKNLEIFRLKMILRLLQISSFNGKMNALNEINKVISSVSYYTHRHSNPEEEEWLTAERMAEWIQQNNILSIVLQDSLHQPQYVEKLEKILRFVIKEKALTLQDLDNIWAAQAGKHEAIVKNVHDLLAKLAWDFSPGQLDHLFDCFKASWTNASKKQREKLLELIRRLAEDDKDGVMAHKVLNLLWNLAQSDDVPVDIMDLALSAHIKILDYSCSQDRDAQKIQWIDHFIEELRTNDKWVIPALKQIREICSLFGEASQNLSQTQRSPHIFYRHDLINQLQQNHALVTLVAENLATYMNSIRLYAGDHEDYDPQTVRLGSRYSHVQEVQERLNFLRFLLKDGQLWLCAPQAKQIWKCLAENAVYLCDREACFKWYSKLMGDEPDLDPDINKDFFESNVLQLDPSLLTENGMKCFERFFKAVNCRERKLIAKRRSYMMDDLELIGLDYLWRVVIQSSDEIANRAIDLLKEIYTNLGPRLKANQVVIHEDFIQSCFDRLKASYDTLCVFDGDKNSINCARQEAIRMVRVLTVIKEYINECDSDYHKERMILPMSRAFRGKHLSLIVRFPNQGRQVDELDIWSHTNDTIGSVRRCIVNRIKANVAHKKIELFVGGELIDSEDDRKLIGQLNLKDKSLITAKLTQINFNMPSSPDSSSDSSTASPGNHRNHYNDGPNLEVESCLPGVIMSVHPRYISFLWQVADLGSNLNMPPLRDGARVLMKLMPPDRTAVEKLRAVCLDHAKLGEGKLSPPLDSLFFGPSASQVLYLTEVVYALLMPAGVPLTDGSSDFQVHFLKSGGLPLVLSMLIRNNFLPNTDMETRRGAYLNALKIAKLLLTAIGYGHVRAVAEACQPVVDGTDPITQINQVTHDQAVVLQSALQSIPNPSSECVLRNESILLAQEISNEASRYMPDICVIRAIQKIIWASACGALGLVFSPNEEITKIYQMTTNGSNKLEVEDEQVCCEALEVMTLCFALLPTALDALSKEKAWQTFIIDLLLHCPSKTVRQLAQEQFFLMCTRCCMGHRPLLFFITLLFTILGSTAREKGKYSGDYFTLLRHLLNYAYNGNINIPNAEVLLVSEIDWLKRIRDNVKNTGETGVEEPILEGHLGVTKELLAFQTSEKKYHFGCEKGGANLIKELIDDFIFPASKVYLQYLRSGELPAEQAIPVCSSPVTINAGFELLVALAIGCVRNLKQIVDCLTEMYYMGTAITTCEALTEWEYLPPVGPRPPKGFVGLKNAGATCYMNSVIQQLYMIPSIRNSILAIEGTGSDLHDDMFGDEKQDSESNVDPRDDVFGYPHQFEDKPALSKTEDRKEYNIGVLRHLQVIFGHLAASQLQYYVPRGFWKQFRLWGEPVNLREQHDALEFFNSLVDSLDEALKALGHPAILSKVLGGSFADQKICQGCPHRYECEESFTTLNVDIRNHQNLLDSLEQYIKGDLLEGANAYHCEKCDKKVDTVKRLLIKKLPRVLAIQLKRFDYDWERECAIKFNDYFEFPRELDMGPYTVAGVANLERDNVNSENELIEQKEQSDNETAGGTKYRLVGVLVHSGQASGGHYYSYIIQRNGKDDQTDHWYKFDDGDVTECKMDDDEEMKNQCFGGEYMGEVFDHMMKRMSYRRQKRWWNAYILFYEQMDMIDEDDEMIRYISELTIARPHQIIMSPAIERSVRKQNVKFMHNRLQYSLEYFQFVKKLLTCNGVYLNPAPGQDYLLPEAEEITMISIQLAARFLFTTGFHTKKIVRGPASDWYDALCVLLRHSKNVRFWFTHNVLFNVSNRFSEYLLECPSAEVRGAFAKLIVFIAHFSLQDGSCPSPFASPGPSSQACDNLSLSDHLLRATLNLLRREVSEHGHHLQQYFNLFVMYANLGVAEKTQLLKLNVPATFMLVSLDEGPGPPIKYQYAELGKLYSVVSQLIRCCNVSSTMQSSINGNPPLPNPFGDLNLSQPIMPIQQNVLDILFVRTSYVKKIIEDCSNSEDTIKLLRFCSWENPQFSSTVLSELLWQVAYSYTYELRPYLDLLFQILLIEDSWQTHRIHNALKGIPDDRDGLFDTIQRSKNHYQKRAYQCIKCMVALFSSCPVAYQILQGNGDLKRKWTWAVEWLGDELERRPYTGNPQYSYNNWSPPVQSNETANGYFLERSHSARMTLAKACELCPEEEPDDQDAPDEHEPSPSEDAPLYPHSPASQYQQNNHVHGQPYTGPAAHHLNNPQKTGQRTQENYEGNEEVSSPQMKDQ

Take `Cl.O=C(CCl)N1CCCC(c2ncc[nH]2)C1` (stereo not drawn): the “log2 ratio of Biotin-Ahx-Ub-VS probe labelling” value (“log2 ratio” for short) in the test with UniProt O00507 was 0.0496; in the test with UniProt P51784, 0.000136; with UniProt Q5T2D3, -0.124; with UniProt Q8TE49 it was -0.0422; with UniProt Q9P2H5 it was 0.113; in the test with UniProt Q9UGI0 it was -0.517. The “log2 ratio” value with YOD1 is -0.0255.

For `O=C(CCl)N1CCCC2CCCCC21` (stereo not drawn), the “log2 ratio” value with UniProt O00507 is -0.0343; in the test with UniProt P51784, 0.035; with UniProt Q5T2D3, -0.0557; with UniProt Q8TE49 it was -0.126; with UniProt Q9P2H5, -0.193; in the test with UniProt Q9UGI0, -0.134. For the same compound, the “log2 ratio” value with YOD1 is 0.0864.

On to `O=C(CCl)Nc1cccc2ncccc12`, for which the “log2 ratio” value is 0.145 with UniProt O00507; 0.265 with UniProt P51784; -0.164 with UniProt Q5T2D3; -0.784 with UniProt Q8TE49; -0.437 with UniProt Q9P2H5; -1.64 (active) in the test with UniProt Q9UGI0. The “log2 ratio” value with YOD1 is 0.469.

Regarding `Cc1nc(CN2CCN(C(=O)CCl)CC2)cs1`, the “log2 ratio” value was -0.246 with UniProt O00507; -0.106 with UniProt P51784; -0.213 in the test with UniProt Q5T2D3; -0.382 with UniProt Q8TE49; -0.401 with UniProt Q9P2H5; -0.214 with UniProt Q9UGI0. In addition, in the test with YOD1, the “log2 ratio” value is -0.111.

`O=C(CCl)NCCC1COCCO1` (stereo not drawn): the “log2 ratio” value was -0.31 in the test with UniProt O00507; 0.182 with UniProt P51784; -0.163 in the test with UniProt Q5T2D3; -0.547 with UniProt Q8TE49; -0.0395 with UniProt Q9P2H5; -0.194 with UniProt Q9UGI0. Further, the “log2 ratio” value in the test with YOD1 was -0.308.

With `Cc1ccc(CN(C)C(=O)CCl)o1`, the “log2 ratio” value in the test with UniProt O00507 is 0.383; with UniProt P51784, 0.146; with UniProt Q5T2D3, -0.109; in the test with UniProt Q8TE49 it was -0.671; in the test with UniProt Q9P2H5, -0.321; with UniProt Q9UGI0 it was -0.57. Also, the “log2 ratio” value with YOD1 was 0.384.

As to `O=C(CCl)NCCc1ccc(F)cc1`, the “log2 ratio” value with UniProt O00507 was -0.114; with UniProt P51784 it was 0.00457; with UniProt Q5T2D3, 0.0738; with UniProt Q8TE49, -0.0633; with UniProt Q9P2H5, 0.297; with UniProt Q9UGI0, -0.491. In addition, the “log2 ratio” value in the test with YOD1 is 0.0794.

For the compound `O=C(CCl)N1CCCCCC1c1ncon1` (stereo not drawn), the “log2 ratio” value with UniProt O00507 was -0.0474; in the test with UniProt P51784 it was -0.00586; in the test with UniProt Q5T2D3 it was -0.23; with UniProt Q8TE49, -0.401; with UniProt Q9P2H5 it was -0.21; with UniProt Q9UGI0, -0.661. The “log2 ratio” value with YOD1 was 0.022.

On to `Cl.O=C(CCl)NCCN1CCc2ccccc21`, for which the “log2 ratio” value in the test with UniProt O00507 is -0.631; in the test with UniProt P51784, -0.722; in the test with UniProt Q5T2D3 it was -0.805; with UniProt Q8TE49 it was -0.934; in the test with UniProt Q9P2H5, -0.844; with UniProt Q9UGI0, -0.971. For the same compound, the “log2 ratio” value in the test with YOD1 is -0.814.
